Test results as given in PubChem BioAssay.
For some assays here: Potency and affinity values are given separately. Calls of active or inactive are those of the source. Unless noted, the rule behind the calls is not given here.

What was measured:
[1] = antimalarial activity against Dd2 strain (AID 2302;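 active = growth inhibition above 50% at the single 2 µM test dose, taken to imply half-maximal potency below 2 µM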;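 note: 0% = DMSO untreated growth and 100% = chloroquine plus artemisinin killed control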); conditions: P. falciparum Dd2 in RBCs, LDH growth readout, 72 h; at 2 µM; hits give high values
[2] = HepG2 cytotoxicity, primary screen, cytotoxicity control for P. falciparum antimalarial project, cell-based, ATP luminescence (AID 2303;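 active = inhibition above 50%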;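 note: 0% = DMSO wells and 100% = digitonin-killed cells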); conditions: HepG2 viability, 24-48 h, at 10 µM, hits give high values
[3] = biological target: L-lactate dehydrogenase (Plasmodium falciparum (isolate CDC / Honduras)) (UniProt Q27743); experiment: PfLDH activity inhibition – cell lysate, 3D7 strain, counter-screen for P. falciparum growth inhibition project (AID 2304);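 note: 0% = vehicle and 100% = reference inhibitor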; conditions: P. falciparum 3D7 crude extract, LDH APAD/NBT absorbance; at 2 µM; hits give high values
[4] = inhibition of 3D7 malaria parasite growth – strain 3D7 (AID 2306);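 note: 0% = DMSO wells and 100% = chloroquine plus artemisinin control wells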; conditions: P. falciparum 3D7 erythrocytic growth, LDH absorbance, 72 h; at 2 µM; hits give high values
[5] = biological target: Calcium-dependent protein kinase 1 (Plasmodium falciparum (isolate 3D7)) (UniProt P62344); experiment: PfCDPK1 kinase inhibitors, biochemical, TCAMS library (AID 1159585; cut-off not given, nearly all actives have IC50 up to about 0.98 µM;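 note: inhibitors leave more ATP so luminescence rises with inhibition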); conditions: recombinant PfCDPK1, Kinase-Glo ATP depletion luminescence
[6] = biological target: Plasmodium falciparum protein kinase 6 (PK6, PF3D7_1337100) (UniProt Q8IDW1); experiment: PfPK6 kinase inhibitors, biochemical, TCAMS library (AID 1159586); conditions: recombinant PfPK6, Kinase-Glo ATP depletion luminescence
[7] = biological target: Protein kinase 7 (PK7), Plasmodium falciparum 3D7 (PF3D7_0213400) (UniProt Q7YTF7); experiment: inhibition of Plasmodium PK7 catalytic activity – biochemical, TCAMS antimalarial set, Kinase-Glo luminescence (AID 1159587); conditions: recombinant PfPK7, Kinase-Glo ATP depletion luminescence
[8] = biological target: Calcium-dependent protein kinase 4 (Plasmodium falciparum (isolate 3D7)) (UniProt Q8IBS5); experiment: PfCDPK4 kinase inhibitors, biochemical, TCAMS library (AID 1159588; cut-off not given, nearly all actives have IC50 up to about 0.91 µM); conditions: recombinant PfCDPK4, Kinase-Glo ATP depletion luminescence
Calcium-dependent protein kinase 4 (Plasmodium falciparum (isolate 3D7)), sequence (Q8IBS5 whole entry, looked up): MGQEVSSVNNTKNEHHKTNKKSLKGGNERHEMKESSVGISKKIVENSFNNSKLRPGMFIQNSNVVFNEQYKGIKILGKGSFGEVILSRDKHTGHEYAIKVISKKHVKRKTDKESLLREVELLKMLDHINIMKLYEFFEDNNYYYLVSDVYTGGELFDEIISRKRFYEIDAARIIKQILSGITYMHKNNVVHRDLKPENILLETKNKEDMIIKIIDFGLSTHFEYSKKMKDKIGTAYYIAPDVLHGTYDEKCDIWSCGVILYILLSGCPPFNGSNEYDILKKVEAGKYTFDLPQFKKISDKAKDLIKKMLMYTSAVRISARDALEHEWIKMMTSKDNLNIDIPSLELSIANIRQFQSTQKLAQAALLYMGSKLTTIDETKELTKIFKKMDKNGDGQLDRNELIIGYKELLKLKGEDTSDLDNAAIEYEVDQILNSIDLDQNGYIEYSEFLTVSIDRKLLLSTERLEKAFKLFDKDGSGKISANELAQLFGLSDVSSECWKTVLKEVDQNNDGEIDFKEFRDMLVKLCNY

Calcium-dependent protein kinase 1 (Plasmodium falciparum (isolate 3D7)), sequence (P62344 whole entry, looked up): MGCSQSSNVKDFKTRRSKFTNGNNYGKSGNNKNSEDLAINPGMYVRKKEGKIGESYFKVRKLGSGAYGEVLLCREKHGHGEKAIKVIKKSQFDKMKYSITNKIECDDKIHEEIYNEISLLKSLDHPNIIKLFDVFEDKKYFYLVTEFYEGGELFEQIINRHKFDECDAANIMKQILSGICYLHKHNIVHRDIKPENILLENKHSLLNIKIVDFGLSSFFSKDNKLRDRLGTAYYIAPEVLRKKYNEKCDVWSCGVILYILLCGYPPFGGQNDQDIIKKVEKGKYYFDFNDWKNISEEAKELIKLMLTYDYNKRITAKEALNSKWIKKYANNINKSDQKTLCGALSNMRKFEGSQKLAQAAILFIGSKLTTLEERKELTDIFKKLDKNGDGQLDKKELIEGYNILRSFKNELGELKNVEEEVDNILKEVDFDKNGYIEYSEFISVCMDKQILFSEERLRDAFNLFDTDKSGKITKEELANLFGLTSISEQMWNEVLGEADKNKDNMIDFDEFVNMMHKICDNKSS
Plasmodium falciparum protein kinase 6 (PK6, PF3D7_1337100), sequence (Q8IDW1 1-305): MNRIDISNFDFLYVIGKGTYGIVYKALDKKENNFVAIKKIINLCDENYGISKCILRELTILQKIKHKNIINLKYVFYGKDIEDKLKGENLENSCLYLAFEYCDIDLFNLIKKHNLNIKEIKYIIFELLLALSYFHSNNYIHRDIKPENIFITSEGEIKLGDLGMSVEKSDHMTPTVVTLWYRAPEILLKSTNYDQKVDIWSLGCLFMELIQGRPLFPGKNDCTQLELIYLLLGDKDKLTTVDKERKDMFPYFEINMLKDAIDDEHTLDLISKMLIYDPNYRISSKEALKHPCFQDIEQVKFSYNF
L-lactate dehydrogenase (Plasmodium falciparum (isolate CDC / Honduras)), sequence (Q27743 whole entry, looked up): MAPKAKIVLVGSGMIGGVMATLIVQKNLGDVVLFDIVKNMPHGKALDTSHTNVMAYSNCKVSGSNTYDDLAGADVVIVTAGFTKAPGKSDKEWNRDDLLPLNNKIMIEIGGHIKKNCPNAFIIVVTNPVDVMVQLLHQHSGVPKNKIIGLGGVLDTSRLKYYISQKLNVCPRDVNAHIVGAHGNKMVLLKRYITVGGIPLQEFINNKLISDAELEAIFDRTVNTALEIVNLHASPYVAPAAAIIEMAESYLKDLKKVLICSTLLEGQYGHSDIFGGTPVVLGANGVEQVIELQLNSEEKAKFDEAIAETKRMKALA
Protein kinase 7 (PK7), Plasmodium falciparum 3D7 (PF3D7_0213400), sequence (Q7YTF7 1-343): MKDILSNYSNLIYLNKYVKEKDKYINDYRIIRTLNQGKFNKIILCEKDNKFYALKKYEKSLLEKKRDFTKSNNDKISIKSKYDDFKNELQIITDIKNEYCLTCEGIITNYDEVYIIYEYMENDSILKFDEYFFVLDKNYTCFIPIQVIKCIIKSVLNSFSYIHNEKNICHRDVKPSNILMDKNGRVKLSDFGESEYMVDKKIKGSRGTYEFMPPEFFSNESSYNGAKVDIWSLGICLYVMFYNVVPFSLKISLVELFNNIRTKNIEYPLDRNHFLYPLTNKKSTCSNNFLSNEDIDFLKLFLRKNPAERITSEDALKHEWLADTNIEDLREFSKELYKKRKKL

CC1CCCN(Cc2c(O)ccc3c(=O)c(-c4nc5ccccc5s4)c(N)oc23)C1 (stereo not given)
active: growth inhibition [1] 99% | growth inhibition [4] 100%
inactive: inhibition [2] 20% | inhibition [3] -2% | outcome [5] | outcome [6] | outcome [7] | outcome [8]

CCCCN1CCN(Cc2cccc(NC(=O)c3ccc(Cl)c(Cl)c3)c2)CC1
inactive: growth inhibition [1] 24% | inhibition [2] 21% | inhibition [3] 1% | outcome [5] | outcome [6] | outcome [7] | outcome [8]
active: growth inhibition [4] 88%

CCCN(CCCCCCN(CCC)CCc1ccc(O)c(O)c1)CCc1ccc(O)cc1
active: growth inhibition [4] 90%
inactive: growth inhibition [1] 5% | inhibition [2] 0% | inhibition [3] -1% | outcome [5] | outcome [6] | outcome [7] | outcome [8]

Cc1cc(Nc2cccc(C(F)(F)F)c2)nc(Nc2cccc(C(F)(F)F)c2)n1
inactive: inhibition [2] -1% | inhibition [3] -3% | outcome [5] | outcome [6] | outcome [7] | outcome [8]
active: growth inhibition [1] 73% | growth inhibition [4] 100%

CN(C)Cc1ccc2cc(NC(=O)c3ccc(-c4ccc(Cl)cc4)cc3)ccc2n1
active: inhibition [2] 60% | growth inhibition [4] 86%
inactive: growth inhibition [1] 30% | inhibition [3] -1% | outcome [5] | outcome [6] | outcome [7] | outcome [8]

O=C(/C=C/c1cccc(Cl)c1)Nc1ccc2nc(CN3CCCC3)ccc2c1
active: growth inhibition [4] 99%
inactive: growth inhibition [1] 42% | inhibition [2] 47% | inhibition [3] 4% | outcome [5] | outcome [6] | outcome [7] | outcome [8]

CN1CCC(Oc2ccc(CN3CC[C@H](NC(=O)c4ccc(Cl)c(Cl)c4)C3)cc2Cl)C1 (stereo not given in full)
active: growth inhibition [1] 78% | inhibition [2] 68% | growth inhibition [4] 101%
inactive: inhibition [3] 0% | outcome [5] | outcome [6] | outcome [7] | outcome [8]

Cc1ccc(C(O)CNc2ccnc(Nc3cccc(-c4csc(C)n4)c3)n2)cc1 (stereo not given)
active: growth inhibition [4] 92%
inactive: growth inhibition [1] 31% | inhibition [2] 17% | inhibition [3] -2% | outcome [5] | outcome [6] | outcome [7] | outcome [8]

CS(=O)(=O)c1ccc(CNCc2ccc(-c3ccc(-c4nc5ccc(F)cc5[nH]4)s3)cc2)cc1
inactive: inhibition [2] 22% | inhibition [3] 0% | outcome [5] | outcome [6] | outcome [7] | outcome [8]
active: growth inhibition [1] 97% | growth inhibition [4] 102%

COc1ccc(-c2cccc(NC(=O)c3cccc(C#N)c3)c2)cc1CN1CCCC1
inactive: growth inhibition [1] 32% | inhibition [2] 28% | inhibition [3] -4% | outcome [5] | outcome [6] | outcome [7] | outcome [8]
active: growth inhibition [4] 98%

N#Cc1ccc(NC(=O)c2ccc(Cc3ccc4c(c3)CCN(C3CCC3)CC4)cn2)cc1
inactive: growth inhibition [1] 2% | inhibition [3] -4% | outcome [5] | outcome [6] | outcome [7] | outcome [8]
active: inhibition [2] 66% | growth inhibition [4] 91%

O=C(Nc1cccc(CN2CCCN(Cc3ccc4c(c3)OCO4)CC2)c1)c1ccc(-c2ccccc2)cc1
inactive: growth inhibition [1] 19% | inhibition [2] 48% | inhibition [3] -10% | outcome [5] | outcome [6] | outcome [7] | outcome [8]
active: growth inhibition [4] 90%

COc1cccc(-c2[nH]c3ccccc3c2CN2CCC(c3c(C)cccc3C)CC2)c1
inactive: growth inhibition [1] 24% | inhibition [2] 32% | inhibition [3] 3% | outcome [5] | outcome [6] | outcome [7] | outcome [8]
active: growth inhibition [4] 99%

COc1ccc2nccc([C@@H](O)CN3CCC(NC(=O)c4ccc(CN5CCN(c6cccc(C)c6)CC5C)cc4)CC3)c2c1 (stereo not given in full)
active: growth inhibition [1] 86% | inhibition [2] 50% | growth inhibition [4] 97%
inactive: inhibition [3] 4% | outcome [5] | outcome [6] | outcome [7] | outcome [8]

CC(C)C[C@H](NC(=O)c1cccc(F)c1)C(=O)N[C@H](/C=N/NC(=O)c1ccccc1)CCc1ccccc1
inactive: inhibition [2] 0% | inhibition [3] 2% | outcome [5] | outcome [6] | outcome [7] | outcome [8]
active: growth inhibition [1] 71% | growth inhibition [4] 93%

Cc1ccc(C2CCN(CCCCNC(=O)c3ccc(NC(=O)c4ccc(Cl)cc4)cc3)CC2)c(C)c1
inactive: growth inhibition [1] 10% | inhibition [2] 23% | inhibition [3] -1% | outcome [5] | outcome [6] | outcome [7] | outcome [8]
active: growth inhibition [4] 96%

CN1CCC(NCc2cccc(-c3ccc(S(=O)(=O)NCCc4ccccn4)c(F)c3)c2)CC1
active: growth inhibition [4] 98%
inactive: growth inhibition [1] 26% | inhibition [2] 11% | inhibition [3] 7% | outcome [5] | outcome [6] | outcome [7] | outcome [8]

CCOCCCn1c(=N)c(C(=O)NCc2ccc(OC)cc2)cc2c(=O)n3cccc(C)c3nc21
inactive: growth inhibition [1] 46% | inhibition [2] 24% | inhibition [3] 2% | outcome [5] | outcome [6] | outcome [7] | outcome [8]
active: growth inhibition [4] 99%

COc1ccc2nccc([C@@H](O)CN3CCC(NCc4cc5cccc6c5n(c4=O)CCC6)CC3)c2c1
active: growth inhibition [1] 97% | growth inhibition [4] 98%
inactive: inhibition [2] 33% | inhibition [3] 1% | outcome [5] | outcome [6] | outcome [7] | outcome [8]

COc1cc(CNC[C@@H](O)[C@H](Cc2ccccc2)NC(=O)c2cc(C3CCCC3)cc(N3CCCCS3(=O)=O)c2)cc(OC)c1
inactive: inhibition [2] 16% | inhibition [3] 4% | outcome [5] | outcome [6] | outcome [7] | outcome [8]
active: growth inhibition [1] 96% | growth inhibition [4] 98%

CCOC(=O)c1ccc(-c2cnoc2-c2cc(CC)c(OC)cc2O)o1
inactive: inhibition [2] 12% | inhibition [3] 1% | outcome [5] | outcome [6] | outcome [7] | outcome [8]
active: growth inhibition [1] 97% | growth inhibition [4] 101%

Cc1cc(N[C@@H](CC(C)C)C(=O)Nc2ccccc2)nc(NCC2CCCCC2)n1
inactive: inhibition [2] 8% | inhibition [3] 1% | outcome [5] | outcome [6] | outcome [7] | outcome [8]
active: growth inhibition [1] 95% | growth inhibition [4] 101%

N#Cc1ccc(-c2ccc3nc(N4CCCN(C5CCC5)CC4)ccc3c2)cc1
inactive: growth inhibition [1] 14% | inhibition [2] 36% | inhibition [3] -2% | outcome [5] | outcome [6] | outcome [7] | outcome [8]
active: growth inhibition [4] 96%

c1cc(-c2ccc(CN3CCCCC3)cc2)cc(-c2nc3ccccc3[nH]2)c1
inactive: inhibition [2] 39% | inhibition [3] 5% | outcome [5] | outcome [6] | outcome [7] | outcome [8]
active: growth inhibition [1] 79% | growth inhibition [4] 101%

COc1ccc2nccc([C@@H](O)CN3CCC(NCc4ccc5c(n4)NCCC5)CC3)c2c1
inactive: growth inhibition [1] 39% | inhibition [2] 21% | inhibition [3] -3% | outcome [5] | outcome [6] | outcome [7] | outcome [8]
active: growth inhibition [4] 101%

O=C(N[C@@H](CC1CCCCC1)C(=O)NC1CCCc2ccccc21)c1ccc(O)c(-c2ccc(Cl)c(Cl)c2)c1 (stereo not given in full)
active: growth inhibition [1] 99% | growth inhibition [4] 98%
inactive: inhibition [2] 1% | inhibition [3] -3% | outcome [5] | outcome [6] | outcome [7] | outcome [8]

Fc1ccc2nc(-c3ccc(-c4cccc(CN5CCCCC5)c4)cc3)[nH]c2c1
inactive: inhibition [2] 10% | inhibition [3] -6% | outcome [5] | outcome [6] | outcome [7] | outcome [8]
active: growth inhibition [1] 101% | growth inhibition [4] 100%

Cn1cccc1C(=O)NCC(CCNc1cc(=O)c2ccccc2[nH]1)NCc1cc(Br)cc(Br)c1 (stereo not given)
inactive: inhibition [2] -3% | inhibition [3] -2% | outcome [5] | outcome [6] | outcome [7] | outcome [8]
active: growth inhibition [1] 52% | growth inhibition [4] 92%

O=C(Nc1cccc(-c2cccc(-c3nc4ccc(C(F)(F)F)cc4[nH]3)c2)c1)c1csnn1
active: growth inhibition [4] 99%
inactive: growth inhibition [1] 37% | inhibition [2] 45% | inhibition [3] 3% | outcome [5] | outcome [6] | outcome [7] | outcome [8]

OC(CN1c2ccccc2Sc2ccccc21)CN(C1CCCCC1)C1CCCCC1 (stereo not given)
inactive: inhibition [2] 46% | inhibition [3] -5% | outcome [5] | outcome [6] | outcome [7] | outcome [8]
active: growth inhibition [1] 96% | growth inhibition [4] 99%

COc1cc(CCON2C(N)=NC(N)=NC2(C)C)cc(OC)c1OC
inactive: inhibition [3] -1% | outcome [5] | outcome [6] | outcome [7] | outcome [8]
active: growth inhibition [1] 95% | inhibition [2] 59% | growth inhibition [4] 93%

COC(=O)Cn1c(C2CCN(CC3CCN(C(=O)/C=C/c4ccc(Cl)c(Cl)c4)CC3)CC2)nc2ccccc21
active: growth inhibition [4] 86%
inactive: growth inhibition [1] 2% | inhibition [2] 19% | inhibition [3] -1% | outcome [5] | outcome [6] | outcome [7] | outcome [8]

OC1CCCN(Cc2ccc(-c3cccc(-c4nc5ccccc5[nH]4)c3)cc2)C1 (stereo not given)
inactive: growth inhibition [1] -3% | inhibition [2] 14% | inhibition [3] 2% | outcome [5] | outcome [6] | outcome [7] | outcome [8]
active: growth inhibition [4] 86%

Nc1c(Cl)cc(C(O)CNCCCCCOCCc2ccccc2)cc1C(F)(F)F (stereo not given)
inactive: inhibition [2] 3% | inhibition [3] 5% | outcome [5] | outcome [6] | outcome [7] | outcome [8]
active: growth inhibition [1] 96% | growth inhibition [4] 99%

COc1ccc(CCn2c(=N)c(C(=O)NCc3ccc(C)cc3)cc3c(=O)n4ccccc4nc32)cc1
inactive: growth inhibition [1] 16% | inhibition [2] 13% | inhibition [3] -3% | outcome [5] | outcome [6] | outcome [7] | outcome [8]
active: growth inhibition [4] 97%

CN(CCN1CCCC1)c1nc2ccc(-n3cnc4cc(-c5ccc(Cl)cc5)sc4c3=O)cc2[nH]1
active: inhibition [2] 76% | growth inhibition [4] 93%
inactive: growth inhibition [1] 15% | inhibition [3] 3% | outcome [5] | outcome [6] | outcome [7] | outcome [8]

COc1cc(Cc2cnc(N)nc2N)ccc1OCc1ccc(-c2ccccc2C#N)cc1
active: growth inhibition [4] 93%
inactive: growth inhibition [1] 3% | inhibition [2] 32% | inhibition [3] 6% | outcome [5] | outcome [6] | outcome [7] | outcome [8]

Cc1cc(NC(=O)Nc2ccc(C(C)(C)C)cc2)c2ccccc2n1
inactive: inhibition [2] -3% | inhibition [3] 5% | outcome [5] | outcome [6] | outcome [7] | outcome [8]
active: growth inhibition [1] 57% | growth inhibition [4] 101%

Cc1cc(N2CCCN(C)CC2)nc(Nc2ccc(Br)cc2)n1
inactive: growth inhibition [1] 14% | inhibition [2] 8% | inhibition [3] 7% | outcome [5] | outcome [6] | outcome [7] | outcome [8]
active: growth inhibition [4] 94%

CN(C)c1ccc(-c2csc(C(=O)NC3CCCCN(CCC(C)(C)C)C3)c2)cc1 (stereo not given)
active: growth inhibition [1] 68% | growth inhibition [4] 91%
inactive: inhibition [2] 10% | inhibition [3] 4% | outcome [5] | outcome [6] | outcome [7] | outcome [8]
